Assay results taken from PubChem BioAssay (NCATS).
Records with an inconclusive call do not appear. Where a call stands in place of a potency, no number is given. Activity calls are given as the source filed them. The call rests on the fitted dose curve; in most records, active means well fitted curve in the direction sought with a large enough effect; inconclusive means small, poorly fitted or top-dose-only effect, or another doubt; inactive means no such curve, though single readings can be large; an effect the other way counts as inactive or inconclusive.

Assays:
[1] = Vero cells viability qHTS for Zika virus inhibitors (AID 1347167)
Method in brief: (§1)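 Counter-screen for cytotoxicity of hits from NS2B-NS3 protease qHTS. Overnight-attached cells (2.5 x 10^5 cells/mL, DMEM/4% FBS) were dosed in titration, incubated 24 to 48 hours, then assayed by CellTiter Glo.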

[2] = HepG2 cells viability qHTS for Zika virus inhibitors (AID 1347168)
Method in brief: as §1

[3] = Tertiary RLuc qRT-PCR qHTS assay for Zika virus inhibitors (AID 1347169); further: top concentration of the series differs between compounds; nearly all actives have a fitted effect of over 55% in size
Method in brief: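 Orthogonal cell-based infection assay using recombinant ZIKV-RLuc (Cambodian) in Vero cells; compound added prior to virus at MOI 1-2. Incubation lasts 48-72 hrs at 37 degrees C before live-cell Renilla substrate is added and luminescence measured.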

[4] = qHTS to identify inhibitors of the type 1 interferon - major histocompatibility complex class I in skeletal muscle: primary screen against the NCATS Mechanism Interrogation Plate v5.0 (MIPE) Libary (AID 1347411); further: nearly all actives have a fitted effect of over 65% in size; further: potency means the concentration at half of the fitted maximal effect
Method in brief: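 Immortalized human myoblasts (C25cl48) with HiBit knocked into endogenous HLA-B*08:01 were stimulated with 4 ng/ml IFN-beta and given compounds in 11-point 1:3 titration from 46 uM. After 24 h at 37 C, lytic HiBiT luminescence was read.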

O=C1Nc2ccc(I)cc2C1=Cc1cc(Br)c(O)c(Br)c1
outcome [1]: inactive
outcome [2]: inactive
Potency [3]: inactive

CC(C)Oc1cc(Nc2nc(N[C@@H](C)c3ccc(F)cn3)ncc2Cl)[nH]n1
Potency [4]: 1.65 µM (active)

C[C@]12CC[C@@H]3c4ccc(O)cc4CC[C@H]3[C@H]1[C@@H](O)[C@@H](O)[C@H]2O
Potency [4]: inactive

c1ccc(-c2oc3ncnc(NC[C@@H]4CCCO4)c3c2-c2ccccc2)cc1
Potency [4]: inactive

CCc1cccc(CC)c1NC(=O)N1Cc2[nH]nc(NC(=O)c3ccc(N4CCN(C)CC4)cc3)c2C1
Potency [4]: 10.4 µM (active)

CNc1nc(Nc2ccc(C(=O)N3CCOCC3)cc2OC)ncc1Cl
Potency [4]: inactive

COc1cc2c(cc1OC)CC(=O)N(CCCN(C)C[C@H]1Cc3cc(OC)c(OC)cc31)CC2
Potency [4]: inactive

CC1CNc2c(cccc2S(=O)(=O)N[C@@H](CCCN=C(N)N)C(=O)N2CC[C@@H](C)C[C@@H]2C(=O)O)C1 (stereo partly specified)
Potency [4]: inactive

Cc1ccc(S(=O)(=O)OCC(=O)Nc2ccc(C(=O)O)c(O)c2)cc1
Potency [4]: inactive

N#Cc1c(N(CC(=O)O)CC(=O)O)sc(C(=O)O)c1CC(=O)O
Potency [4]: inactive

O=C(O)C1=CC(O)C(O)[C@H](O)C1 (stereo partly specified)
Potency [4]: inactive

CCCCC(C)(C)[C@H](O)C=C[C@H]1[C@H](O)CC(=O)[C@H]1CC=CCCCC(=O)O
Potency [4]: inactive

CCCC1OC2C[C@@H]3[C@H]4CCC5=CC(=O)C=C[C@]5(C)[C@H]4C(O)C[C@]3(C)[C@]2(C(=O)CO)O1 (stereo partly specified)
Potency [4]: inactive

O=C1CCCC(=O)C1C(=O)c1ccc(C(F)(F)F)cc1[N+](=O)[O-]
Potency [4]: inactive

O=C(CO)N1CCC(c2[nH]nc(-c3ccc(Cl)cc3)c2-c2ccncn2)CC1
Potency [4]: inactive

CN(C)CCOc1cc(-c2cn[nH]c2)ccc1NC(=O)C1COc2ccccc2O1 (stereo unspecified)
Potency [4]: inactive

CCC(=O)NCC[C@@H]1CCc2ccc3c(c21)CCO3
Potency [4]: inactive

Nc1ccn([C@@H]2O[C@H](CO)[C@@H](O)[C@H]2O)c(=O)n1
Potency [4]: inactive

Cc1nc2c([nH]1)CCN(C(=O)c1ccc(NC(=O)c3ccccc3-c3ccccc3)cc1)c1ccccc1-2
Potency [4]: inactive

COc1nccc(-c2c(-c3ccc(F)cc3)ncn2C2CCNCC2)n1
Potency [4]: inactive

O=C1C(c2c(O)[nH]c3ccccc23)=Nc2ccccc21
Potency [4]: inactive

CN1C(=O)C(Cc2c[nH]c3ccccc23)NC1=S (stereo unspecified)
Potency [4]: inactive

O=C(c1ccc(C(=O)N2CCC(N3CCCC3)CC2)c(Nc2ccccc2)c1)N1CCC(N2CCCC2)CC1
Potency [4]: inactive

CN1CCN2c3ncccc3Cc3ccccc3C2C1 (stereo unspecified)
Potency [4]: inactive

CN1CCN(c2ncc(-c3cc(Cl)cc(Cl)c3Cl)c(N)n2)CC1
Potency [4]: inactive

COC(=O)N1CCN(Cc2cccc(NC(=O)Nc3ccc(C)nc3)c2F)CC1
Potency [4]: inactive

C=CC(=O)Nc1cccc(Sc2nc(Nc3ccc(N4CCN(C)CC4)cc3)ncc2Cl)c1
Potency [4]: 13.1 µM (active)

CC1(COc2ccc3c(c2)ncn3-c2ccc3cccc(N4CCC(N)CC4)c3n2)COC1
Potency [4]: 5.23 µM (active)

CS(=O)(=O)c1ccc(C2=C(c3ccccc3)C(=O)OC2)cc1
Potency [4]: inactive

Cn1c(=O)c(-c2c(Cl)cccc2Cl)cc2cnc(Nc3cccc(C(=O)O)c3)nc21
Potency [4]: inactive

CC(C)CNc1ccnc(NCc2csc(-c3ccccc3)n2)n1
Potency [4]: 16.5 µM (active)

Cn1cc(-c2ccc3nnc(Sc4ccc5ncccc5c4)n3n2)cn1
Potency [4]: inactive

COc1cc2nccc(Oc3ccc(NC(=O)Nc4cc(C)on4)c(Cl)c3)c2cc1OC
Potency [4]: 13.1 µM (active)

CC(C)[C@H](O)C(=O)N[C@@H](C)C(=O)N[C@@H]1C(=O)N(C)CCc2ccccc21
Potency [4]: inactive
